In the library only some 3.1% were active in any assay of this set; here they are far more common.
UHRF1 MBD2 ctr: UHRF1 methylated DNA binding inhibitors, primary screen, counter-screen for MBD2 inhibitor project, biochemical, TR-FRET, human UHRF1, single concentration. UHRF1 binding to methylated oligo. E3 ubiquitin-protein ligase UHRF1 (Homo sapiens), Q96T88. actives 0.75% (n = 370,000). inhibition, % at 4.4 µM; in the data active = inhibition above about 21%;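 also: UHRF1 SRA domain binding a hemimethylated CpG hairpin DNA probe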
Target sequence (Q96T88 whole entry, looked up, the tested form may be a part): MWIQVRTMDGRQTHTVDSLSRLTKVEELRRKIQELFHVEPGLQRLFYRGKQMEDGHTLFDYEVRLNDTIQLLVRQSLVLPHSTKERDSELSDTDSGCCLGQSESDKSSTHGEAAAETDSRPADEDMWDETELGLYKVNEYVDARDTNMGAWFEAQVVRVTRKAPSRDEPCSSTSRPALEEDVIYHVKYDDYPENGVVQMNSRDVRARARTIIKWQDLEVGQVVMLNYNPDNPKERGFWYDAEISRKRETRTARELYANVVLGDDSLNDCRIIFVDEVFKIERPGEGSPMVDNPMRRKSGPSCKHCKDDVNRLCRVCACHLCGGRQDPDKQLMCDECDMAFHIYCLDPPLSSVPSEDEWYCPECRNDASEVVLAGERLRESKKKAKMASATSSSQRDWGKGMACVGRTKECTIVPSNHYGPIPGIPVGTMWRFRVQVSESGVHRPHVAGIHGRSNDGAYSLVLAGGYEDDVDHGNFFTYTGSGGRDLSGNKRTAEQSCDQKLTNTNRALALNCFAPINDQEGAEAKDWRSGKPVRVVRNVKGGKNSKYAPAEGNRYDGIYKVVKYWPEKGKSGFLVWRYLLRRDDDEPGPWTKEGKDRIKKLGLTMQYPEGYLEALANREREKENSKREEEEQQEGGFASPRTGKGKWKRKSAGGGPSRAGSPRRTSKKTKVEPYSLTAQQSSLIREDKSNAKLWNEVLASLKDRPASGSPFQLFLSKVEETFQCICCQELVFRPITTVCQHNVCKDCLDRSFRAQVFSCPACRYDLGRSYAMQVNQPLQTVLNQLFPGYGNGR
proKLK7 act: proKLK7 zymogen activators, primary screen, biochemical, fluorescence intensity; Kallikrein-7 (Homo sapiens), P49862; purified proKLK7, EDANS-DABCYL substrate fluorescence; 100% is mature enzyme control, 0% vehicle; activation, % at 7 µM; actives 0.9% (n = 370,000); AID 652039, 2013;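 active = activation above the mean of all tested compounds plus 3 SD, computed per campaign excluding outliers beyond control limits, cut at about 13% in these data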
LEDGF integ inh: blockers of LEDGF/p75-dependent integrase strand transfer – biochemical, TR-FRET, high throughput, primary screen. HIV-1 integrase (with human LEDGF/p75). TR-FRET IN-LEDGF/p75 DNA integration, Eu/Cy5. inhibition, % at 3.7 µM. actives 0.64% (n = 370,000). AID 743269, 2014;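 active = inhibition above the screen-wide mean plus 3 SD, cut at about 13% in these data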;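 also: signal is the Cy5 over europium emission ratio at 671 and 618 nm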
Neddyl block: inhibitors of cullin neddylation, primary screen, biochemical, TR-FRET, uHTS, NAE and Ubc12; NEDD8-conjugating enzyme Ubc12 (Homo sapiens) + NEDD8-activating enzyme E1 regulatory …; calls only at 25 µM; actives 0.58% (n = 360,000); in the data active = inhibition above about 36%
MBD2 DNA inh: inhibitors of MBD2 binding to methylated DNA, primary screen, biochemical, TR-FRET, DNA-binding domain, human | actives 0.31% (n = 370,000) | MBD2 binding to methylated oligonucleotide | inhibition, % at 4.4 µM; in the data active = inhibition above about 13%
Rin1 Abl inh: inhibitors of Rin1-Abl protein binding, primary screen, biochemical, TR-FRET; inhibition, % at 7.35 µM; actives 0.4% (n = 360,000); in the data active = inhibition above about 5%, passing the limit was not always enough
IN multimer act: HIV-1 IN multimer formation enhancers, counter-screen for LEDGF/p75 integration inhibitor project, biochemical, TR-FRET; activation, % at 7.7 µM; actives 17% (n = 2,000); shares compounds with LEDGF integ inh; TR-FRET HIV-1 integrase multimerization; in the data active = activation above about 8.9%
TRFRET interf: TR-FRET optical interference artefacts, confirmation, artefact control for LEDGF/p75-dependent integration inhibitor project, biochemical, HIV-1 IN multimerization. shares compounds with LEDGF integ inh. TR-FRET optical interference counterscreen. inhibition, % at 7.7 µM. 2,000 tested, under 10 active. AID 1053135, 2014;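 active = inhibition above the mean over all tested compounds plus 3 SD, which no compound reached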
IN-LEDGF confirm: inhibitors of HIV-1 IN-LEDGF/p75 DNA integration, confirmation, biochemical, TR-FRET. shares compounds with LEDGF integ inh. TR-FRET LEDGF/p75-dependent HIV-1 integration. inhibition, % at 3.7 µM. actives 36% (n = 2,000); in the data active = inhibition above about 14%
Hits are given with their value; – = inactive; · = no result shown.

SMILES | UHRF1 MBD2 ctr | proKLK7 act | LEDGF integ inh | Neddyl block | MBD2 DNA inh | Rin1 Abl inh | IN multimer act | TRFRET interf | IN-LEDGF confirm
CC(C)C[C@@H](CN1CCC[C@@H]1CN1C(=O)C(=O)NC[C@@H]1Cc1ccccc1)N1C[C@H](Cc2ccccc2)N(CC2CCCCCC2)C(=O)C1=O | – | – | – | – | – | – | · | · | ·
Cc1ccc(C2CC(=O)N3CN(c4ccc(Br)cc4)CSC3=C2C#N)o1 (configuration not stated) | 41 | – | 43 | – | – | – | – | – | 40
COc1ccc(S(=O)(=O)N(CC(=O)Nc2ccc(S(=O)(=O)N3CCOCC3)cc2)c2ccccc2)cc1 | – | – | 20 | – | – | – | – | – | –
CCC(C)[C@H](NC(=O)N1CCCCCC1)C(=O)OC (some centres not stated) | – | – | – | – | – | – | · | · | ·
c1ccc2c(c1)ccc1ccccc12 | – | – | – | – | – | – | · | · | ·
CCc1nnc(N/N=C/c2c(Cl)cccc2Cl)n1N | – | – | 49 | – | – | – | – | – | –
COc1cccc(SCc2noc(C(=O)NCc3ccccc3)c2C(=O)NCc2ccccc2)c1 | – | – | 48 | – | – | – | – | – | –
COc1ccc(C(=O)Nc2cccc(C(=O)N/N=C/c3ccc(OC)cc3OC)c2)cc1 | – | – | – | – | – | – | · | · | ·
CC1C=CC=CCCC=CC=CC=CC=CC(OC2O[C@H](C)[C@@H](O)[C@H](N)[C@@H]2O)CC(O)C(C(=O)O)C(O)CC(=O)CC(O)C(O)CCC(O)CC(O)CC(O)CC(=O)OC(C)C(C)C1O (some centres not stated) | – | – | 26 | · | – | · | – | – | 43
COc1ccc(N(C)C(=O)Nc2ccc3nsnc3c2)cc1 | – | – | 56 | – | – | – | – | – | –
O=C(O)c1cc([N+](=O)[O-])ccc1Nc1ccccc1 | – | – | – | – | – | – | · | · | ·
CCOC(=O)c1[nH]c2ccc(F)cc2c1NC(=O)CCN1CCSCC1 | – | – | – | – | – | – | · | · | ·
Cc1ccccc1NC(=O)Cc1nnc(SCC(=O)NC2CCCCC2)n1C | – | – | – | – | – | – | · | · | ·
Cc1onc(-c2ccccc2)c1NC(=O)N(CCC#N)Cc1ccccc1 | – | – | – | – | – | – | · | · | ·
CCOc1ccc(N2CSC3=C(C#N)C(c4ccco4)CC(=O)N3C2)cc1 (configuration not stated) | 67 | – | 47 | – | 29 | – | 15 | – | 41
CC(=C/c1ccco1)/C=N/NC(=O)Cc1cccn1C | – | – | 21 | – | – | – | – | – | –
COc1ccc2c(c1)C(c1ccc(C)o1)=NNC(c1cccnc1)=N2 | – | – | 19 | – | – | – | – | – | –
CCOc1ccc(S(=O)(=O)NCCC(=O)N2CCN(c3ncccn3)CC2)cc1 | – | – | 77 | – | – | – | – | – | –
COCCn1nnnc1C(c1ccccc1OC)N1CCc2ccccc2C1 (configuration not stated) | – | – | 33 | – | – | – | – | – | –
O=C(NCC1OCCc2ccccc21)c1cc(COc2c(F)cccc2F)on1 (configuration not stated) | – | – | – | – | – | – | · | · | ·
COC(=O)C1=C(C)N(Cc2ccccc2C(F)(F)F)C(=NCc2cc(OC)c(OC)c(OC)c2)NC1c1cccc(C(F)(F)F)c1 (configuration not stated) | – | – | – | · | – | · | · | · | ·
Cn1c(=O)c2c(nc(SCc3ccc(C(=O)O)cc3)n2C)n(C)c1=O | – | – | 14 | – | – | – | – | – | –
COCCCNC(=O)CCCn1c(=O)c2ccccc2n(Cc2cccc([N+](=O)[O-])c2)c1=O | – | – | – | – | – | – | · | · | ·
C=CCON1C(=O)C(=O)N(OCC=C)[C@H]2CCCC[C@H]21 | – | – | 81 | – | – | – | – | – | –
COC(=O)c1cc(S(=O)(=O)N2CCCC2)c(Cl)cc1Cl | – | – | 61 | – | – | – | – | – | –
SMILES | UHRF1 MBD2 ctr | proKLK7 act | LEDGF integ inh | Neddyl block | MBD2 DNA inh | Rin1 Abl inh | IN multimer act | TRFRET interf | IN-LEDGF confirm
Cc1cccc(NC(=O)COC(=O)CN2C(=O)c3ccccc3C2=O)c1 | – | – | – | – | – | – | · | · | ·
Brc1cnc2nc(SC/C=C/c3ccccc3)[nH]c2c1 | – | – | 37 | – | – | – | – | – | –
O=C(CCC(=O)OCC(F)(F)C(F)F)Nc1ccccc1F | – | – | – | – | – | – | · | · | ·
COC(=O)Nc1nnc(-c2ccccc2OC)s1 | – | – | – | – | – | – | · | · | ·
Cc1cc(/C=C\c2nc(O)c([N+](=O)[O-])c(=O)[nH]2)c(C)n1-c1ccccc1 | – | – | 29 | – | – | – | – | – | –
O=C1/C(=C\c2ccc(O)c(O)c2)C(c2ccccc2)=NN1c1ccccc1 | – | – | 19 | – | – | – | 24 | – | 29
CC(C)CN(CC(C)C)C(=O)c1cn(C(C)c2ccccc2)nn1 (configuration not stated) | – | – | – | · | – | · | · | · | ·
Nc1nc(COc2ccccc2C=O)nc(Nc2ccccc2)n1 | – | – | – | – | – | – | · | · | ·
FC(F)(F)c1cccc(OCCOCCn2cncn2)c1 | – | – | 21 | – | – | – | – | – | –
Cc1onc(-c2ccccc2)c1C(=O)N1CC(C)OC(C)C1 (configuration not stated) | – | – | – | – | – | – | · | · | ·
CCN(CC)c1ccc(C(=C2C=CC(=[N+](CC)CC)C=C2)c2ccccc2)cc1 | – | – | – | – | – | – | · | · | ·
Cc1ccc(C)c(NC(=O)CN(C)C(=O)COc2cccc3c2OC(C)(C)C3)c1 | – | – | – | – | – | – | · | · | ·

Screens: PubChem, several laboratories
